Inconclusive results are not listed. Calls of active or inactive are those of the source. Rule for the calls: active = hit-call score of the fitted dose curve at least 0.9, where 1 is the maximum; inconclusive = response in the unintended direction; inactive = score below 0.9.

For 40 molecules, outcome and AC50 results are on record in PubChem BioAssay (EPA / NIEHS).

The nature of the assay: Tanguay_ZF_120hpf_CIRC_legacy: (Legacy) Oregon State University Tanguay Lab 120 Hour Post-fertilization zebrafish Assay for Circulatory Malformation (AID 2283651). How it is done: Tanguay_ZF_120hpf_legacy is a whole embryo, multiplexed endpoint assay using zebrafish larvae exposed for 120 hours post fertilization on a 96-well plate.Tanguay_ZF_120hpf_CIRC_legacy is one of one assay component(s) measured or calculated from the Tanguay_ZF_120hpf_legacy assay. It is designed to make measurements of zebrafish development as detected with brightfield microscopy of developing zebrafish embryos.Data from the assay component Tanguay_ZF_120hpf_CIRC_legacy was analyzed into 1 assay endpoints. This assay endpoint, Tanguay_ZF_120hpf_CIRC_legacy, was analyzed in the positive analysis fitting direction relative to DMSO as the negative control and baseline of activity. Using a type of morphology reporter, gain-of-signal activity can be used to understand changes in developmentals as they relate to the whole embryo. To generalize the intended target to other relatable targets, this assay endpoint is annotated to the zebrafish development intended target family, where the subfamily is angiogenesis.
Zebrafish husbandry: Tropical 5D wild-type adult zebrafish were housed in at an approximate density of 1000 per 100 gallon tank at the Sinnhuber Aquatic Research Laboratory, Oregon State University, Corvallis, OR. Each tank was kept at standard laboratory conditions of 28C on a 14-h light/10-h dark photoperiod in fish water consisting of reverse osmosis water supplemented with a commercially available salt (Instant Ocean). Spawning funnels were placed into the tanks the night prior, and embryos were collected and staged. To increase bioavailability, the chorion was enzymatically removed using pronase (63.6mg/ml, >/= 3.5U/mg, Sigma-Aldrich: P5147) at 4 hours post fertilization (hpf) using a custom automated dechorionator.Chemical exposures: Six hpf dechorionated embryos were placed 1 embryo per well in a 96-well plate prefilled with 90 ul of EM using automated embryo placement systems (AEPS). Ten microliters of each row of dilution plate 2 was added to 2 exposure plates. The final DMSO concentration used was 0.64% (vol/vol). Thirty-two embryos were also exposed to 5uM trimethyltin chloride (positive control). Plates were sealed to prevent evaporation and foil covered to reduce light exposure and kept in a 28C incubator. Embryos were statically exposed until 120 hpf. At 24 hpf, embryos were assessed for photomotor response using a custom photomotor response analysis tool (PRAT) and for developmental toxicity endpoints (MO24: mortality at 24 hpf, DP: developmental progression, SM: spontaneous movement, and NC: notochord distortion). At 120 hpf, locomotor activity was measured using Viewpoint Zebralab and assessed for 18 endpoints. Zebrafish acquisition and analysis program (ZAAP), a custom program designed to inventory, acquire, and manage zebrafish data, was used to collect developmental endpoints as either present or absent (i.e., binary responses were recorded). If mortality occurred for an embryo (at either 24 or 120 hpf), the non-mortality endpoints were not measured.
For the molecule `CN1C(=O)CC[C@H]1c1cccnc1`, the result was inactive.
Still for that read-out and setting: with `O=C1c2ccccc2C(=O)N1CCc1noc(-c2ccc(CN3CCCCCC3)s2)n1` the entry was “inactive”.
In the case of `CC[C@H](NC(=O)c1cc(F)ccc1NS(=O)(=O)c1cccc2cccnc12)c1ccccc1`, the outcome was inactive.
Regarding `O=C1O[C@H]([C@@H](O)CO)C(O)=C1O`, the result was inactive.
`CC(C)(c1cc(Br)c(O)c(Br)c1)c1cc(Br)c(O)c(Br)c1`: the call was inactive.
In the case of `Clc1cc(Cl)c2c(c1)N=C1CCCCCN1C2`, the call was inactive.
`O=C(O)Cn1c(=O)n(Cc2ccc(Br)cc2F)c(=O)c2ccc(Cl)cc21`: the result was inactive.
In the case of `O=c1ccc2ccccc2o1`, the molecule was classed as inactive.
`CCCCCCCCCCCCO`: the molecule was classed as inactive.
Regarding `Cc1ccc(C(C)C)cc1`, the result was inactive.
With `CCCCCCCCOC(=O)c1cc(O)c(O)c(O)c1`, the result was inactive.
On to `c1ccc(C[n+]2cccc3ccccc32)cc1`, for which the outcome was inactive.
For the molecule `Cc1ccc2oc(CN(Cc3ccccc3)C(=O)Nc3c(F)cc(F)cc3F)c(-c3ccc(Cl)cc3)c2c1`, the molecule was called inactive.
Turning to `c1ccc2ccccc2c1`, the outcome was inactive.
As for `CCCCOC(=O)CC(CC(=O)OCCCC)(OC(C)=O)C(=O)OCCCC`, the call was inactive.
Regarding `O=C(O)Cc1cc(I)c(Oc2ccc(O)c(I)c2)c(I)c1`, the molecule was called inactive.
As to `O=C(O)c1ccccc1-n1cc(C(=O)O)c(=O)c2cc(Nc3c(F)cc(F)cc3Cl)c(Cl)cc21`, the molecule was classed as inactive.
On the same count and under the same terms, for `COc1ccc2cc(S(=O)(=O)N[C@H](CC(=O)N[C@H](Cc3ccc(CN4[C@H](C)CCC[C@@H]4C)cc3)C(=O)N(C)C(C)C)c3ccc4c(c3)OCO4)ccc2c1` the value was “inactive”.
For the molecule `CCCCCCCCCCCC[N+](C)(C)C`, the molecule was called inactive.
With `OC12N=C(c3ccccc3)SC1Cc1cc(Cl)ccc12` (stereo not given), the molecule was called inactive.
Consider `OCCO`, for which the call was inactive.
As for `CN(C[C@@H](CC[N+]12CCC(C3CCCCC3)(CC1)CC2)c1ccc(Cl)c(Cl)c1)C(=O)c1cc(C(F)(F)F)cc(C(F)(F)F)c1`, the molecule was classed as inactive.
Consider `CN(C)C(=O)C1(N2CCCCC2)CCN(CC[C@@]2(c3ccc(Cl)c(Cl)c3)CN(C(=O)c3ccccc3)CCO2)CC1`, for which the outcome was inactive.
As for `CCN(CC)C(=O)c1cc(S(=O)(=O)Cc2ccccc2)c(N2CCC(c3ccccc3)CC2)cc1N(CC)CCN(C)C`, the molecule was classed as inactive.
Take `O=c1[nH]sc2ccccc12`: the call was inactive.
Consider `Oc1ccc2ccccc2c1`, for which the molecule was classed as inactive.
`C[C@]12CC[C@@H]3c4ccc(O)cc4CC[C@H]3[C@@H]1CC[C@H]2O`: the molecule was called inactive.
Take `CO[C@H]1/C=C/O[C@@]2(C)Oc3c(C)c(O)c4c(O)c(c(/C=N/N5CCN(C)CC5)c(O)c4c3C2=O)NC(=O)/C(C)=C\C=C\[C@H](C)[C@H](O)[C@@H](C)[C@@H](O)[C@@H](C)[C@H](OC(C)=O)[C@@H]1C`: the outcome was inactive.
Turning to `O=C(Nc1ccc(Cl)cc1)Nc1ccc(Cl)c(Cl)c1`, the outcome was inactive.
In the case of `NC(=O)c1nc(-c2cccc(-c3cc(F)ccc3OCC(F)(F)C(F)(F)F)c2)n[nH]1`, the AC50 (as a rule, the concentration giving half of the maximal activity seen) is 27.3 µM (active).
Take `CCCC(=O)OCCC(C)C`: the molecule was classed as inactive.
On the same count and under the same terms, with `CCN(Cc1cccc(S(=O)(=O)O)c1)c1ccc(C(=C2C=CC(=[N+](CC)Cc3cccc(S(=O)(=O)O)c3)C=C2)c2ccccc2S(=O)(=O)[O-])cc1` the entry was “inactive”; with `Cc1cn([C@H]2C[C@H](N=[N+]=[N-])[C@@H](CO)O2)c(=O)[nH]c1=O`, “inactive”.
In the case of `CCCCCCCCCCCO`, the result was inactive.
In the case of `CC/C(=C(/CC)c1ccc(O)cc1)c1ccc(O)cc1`, the outcome was inactive.
Turning to `O=C=NCCCCCCN=C=O`, the result was inactive.
In the case of `CCCCCc1ccc(N)cc1`, the call was inactive.
With `Cc1cccc2ccccc12`, the call was inactive.
Same read-out and setting: with `CN1C(=O)N(c2ccccc2Br)Cc2cnc(Nc3ccc4c(c3)OCC(CO)O4)nc21` (stereo not given) the entry was “inactive”; with `Cc1cc(F)ccc1-c1cc(N2CC[C@@H](O)[C@H]2CO)ncc1N(C)C(=O)C(C)(C)c1cc(C(F)(F)F)cc(C(F)(F)F)c1`, “inactive”.
